# Screening results as filed in PubChem.
# A selection: hits, their analogues and other compounds. The true share with any hit is near 0.43%.
# GLA spleen mod: inhibitors or activators of human alpha-galactosidase in spleen homogenate | P06280 | human spleen homogenate, 4MU-alpha-Gal fluorescence, 40 min | Potency, µM (top dose mostly 80 µM), inactives show top-dose activity change, negative = inhibition, actives largely listed as inhibitors | 0.008% of 240,000 active | AID 2107;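 note: potency is the fitted concentration of half-maximal effect; 0% = enzyme with vehicle and -100% = no enzyme basal signal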
#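 Human spleen homogenate (1 ug) as enzyme source, 4-methylumbelliferyl-alpha-D-galactopyranoside 1 mM final, citrate/phosphate pH 5.0 with 0.01% Tween-20. Compounds 40 min at 37C, NaOH/glycine stop; fluorescence Ex 365/Em 440, Hill-fit AC50.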
# GAA glycogen: GAA glycogen-cleavage inhibition or activation. recombinant GAA, glycogen substrate, Amplex Red glucose oxidase fluorescence. P10253. Potency, µM (series often up to 76.4 µM), inactives show at the top dose activity change, negative = inhibition, usual class: inhibitors. 0.38% of 300,000 active;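 note: potency is the fitted concentration of half-maximal effect; 0% = full enzyme reaction and -100% = no-enzyme basal signal; the screen sought inhibitors and activators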
#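 Recombinant enzyme (4 nM final) with compounds titrated up to 77 uM and bovine liver glycogen (30 ug) in citrate pH 5.0, 0.01% Tween-20, 37 C 40 min. Released glucose detected by Amplex Red/glucose oxidase (Ex 573/Em 610); AC50 from Hill fits.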
# GAA inh: alpha-glucosidase (human) inhibition. 0.005% of 200,000 active. purified human GAA, 4-MU-alpha-glucoside fluorescence. Potency, µM (top dose mostly 76.9 µM), for the others: at the highest dose activity change, negative = inhibition, actives largely listed as inhibitors. AID 1466;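 note: potency is the fitted concentration of half-maximal effect; plate controls were uninhibited enzyme wells for no effect and no-enzyme background for full effect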
#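 Fluorogenic assay: 4 nM human alpha-glucosidase with 400 uM 4-methylumbelliferyl-alpha-D-pyranoside in 50 mM citrate/phosphate, 0.005% Tween-20, pH 5.0, 20 min at room temperature. Compounds tested up to 77 uM; AC50 from Hill fits.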
# GLA inh pH 4.5: blocks human alpha-galactosidase A at pH 4.5; P06280; purified enzyme, 4-MU-alpha-Gal fluorescence, pH 4.5; activity change, negative = inhibition, % at 105 µM; 230,000 tested, under 10 active; AID 1467;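 note: 0% = full activity with enzyme and -100% = basal without enzyme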
# Target sequence (P06280 whole entry, looked up): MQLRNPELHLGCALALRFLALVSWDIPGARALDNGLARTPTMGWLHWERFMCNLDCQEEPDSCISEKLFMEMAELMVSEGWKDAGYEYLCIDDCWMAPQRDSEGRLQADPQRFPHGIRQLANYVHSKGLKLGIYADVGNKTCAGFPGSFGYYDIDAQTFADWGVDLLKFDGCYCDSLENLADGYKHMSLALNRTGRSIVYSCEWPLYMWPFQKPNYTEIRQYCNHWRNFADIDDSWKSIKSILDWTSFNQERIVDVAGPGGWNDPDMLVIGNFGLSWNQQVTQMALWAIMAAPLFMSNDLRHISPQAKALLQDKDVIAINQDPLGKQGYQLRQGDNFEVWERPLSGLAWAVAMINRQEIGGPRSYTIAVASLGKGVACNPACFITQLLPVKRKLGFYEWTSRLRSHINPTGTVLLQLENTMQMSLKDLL
# GAA spleen mod: inhibitors or activators of human alpha-glucosidase in spleen homogenate; AID 2112; 0.006% of 240,000 active; Potency, µM (highest dose often 79.9 µM), for inactives: at the highest dose activity change, negative = inhibition, actives largely listed as inhibitors; human spleen homogenate, 4-MU-alpha-glucoside fluorescence;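 note: potency is the fitted concentration of half-maximal effect; 0% = enzyme with vehicle and -100% = no enzyme basal signal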
#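 Human spleen homogenate (1 ug) incubated with compounds and 1 mM 4-methylumbelliferyl-alpha-D-glucopyranoside in pH 5.0 citrate/phosphate buffer, 37 C, 40 min. Stopped at pH 10; 4-MU fluorescence (Ex 365/Em 440 nm); AC50 by Hill fit.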
# N370S GC: inhibits or activates N370S mutant glucocerebrosidase. P04062. N370S GC spleen homogenate, 4MU-glucoside fluorescence. Potency, µM (titrated, usually from 59.4 µM), inactives show top-dose activity change, negative = inhibition, most hits filed as inhibitors. 0.092% of 330,000 active. AID 2101;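 note: potency is the fitted concentration of half-maximal effect; 0% = full enzyme activity and -100% = no enzyme basal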
# * hit, by the source's call; ? = inconclusive; · = not tested or not shown; [ ] = another dose, or the depositor's remark. Calls come from the whole dose curve; as a rule, active = well fitted curve in the direction sought with a large enough effect; inconclusive = small, poorly fitted or top-dose-only effect, or another doubt; inactive = no such curve, though single readings can be large; an effect the other way counts as inactive or inconclusive.
SMILES,GLA spleen mod,GAA glycogen,GAA inh,GLA inh pH 4.5,GAA spleen mod,N370S GC
CC(=O)Nc1ccc(Nc2nc3c(S(=O)(=O)c4cccc(Cl)c4)nnn3c3ccsc23)cc1,·,14.6%[76.3 µM],·,·,·,·
C/C(CC(=O)Nc1ccc(Cl)cc1C(F)(F)F)=N\NC(N)=S,6.8%,?,·,-3.1,3.9%,-1.9%
O=c1ccc2cc(O)c(O)cc2o1,?,6.31µM*,?,?,5.2%,?
Fc1ccc(Nc2c(-c3c[nH]c4ccccc34)nc3ccccn23)cc1,·,14.1µM*,·,·,·,·
N#CC1=C(SCC(=O)NC2CC2)NC(=O)C(C#N)C12CCCCC2 (stereo not drawn),-13.4%,25.1µM*,-0.4%,11.0,-5.9%,-1.7%
c1cncc(CNc2ccc3c(c2)OCO3)c1,4.3%,17.8µM*,-3.8%,7.2,-1.7%,·
COc1cccc(Nc2nc(-c3cccs3)nc3ccccc23)c1,-3.7%,7.4%,-2.6%,3.1,0.6%,12.6µM*
CCCC[C@H](NC(=O)[C@@H]1CCCN1C(=O)[C@H]1CCCN1C(=O)[C@H](Cc1ccccc1)NC(=O)[C@@H](Cc1c[nH]c2ccccc12)NC(=O)[C@H](C)NC(=O)[C@H](CCCN=C(N)N)NC(=O)OC(C)(C)C)C(N)=O,-7.6%,·,·,·,2.3%,2.82µM*
COc1ccc(C2=Nn3c(nnc3-c3ccccc3C)SC2)cc1,1.5%,·,·,·,-0.2%,8.0%
CC[C@H](C)[C@H](NC(=O)[C@H](CCC(=O)O)NC(=O)CNC(=O)[C@@H](NC(=O)[C@@H]1CCCN1C(=O)[C@@H](NC(=O)[C@@H]1CCCN1C(=O)[C@@H]1CCCN1C(=O)[C@H](CC(N)=O)NC(=O)[C@H](CC(N)=O)NC(=O)[C@@H](NC(=O)[C@H](CCSC)NC(=O)[C@H](Cc1c[nH]c2ccccc12)NC(=O)CNC(=O)[C@@H](NC(=O)[C@H](CCC(N)=O)NC(=O)[C@@H](N)CCC(=O)O)[C@@H](C)CC)[C@@H](C)O)[C@@H](C)CC)C(C)C)C(=O)O,0.2%,·,·,·,1.0%,-2.8%
Oc1ccc(N2CCN(Cc3nc4ccccc4[nH]3)CC2)cc1,·,8.91µM*,·,·,·,-2.7%
CC(C)C[C@H](NC(=O)[C@H](CC(C)C)NC(=O)[C@@H](Cc1c[nH]c2ccccc12)NC(=O)[C@H](Cc1ccccc1)NC(=O)[C@@H](Cc1c[nH]c2ccccc12)NC(=O)[C@H](CCC(N)=O)NC(=O)[C@H](CCC(N)=O)NC(=O)[C@@H]1CCCN1C(=O)[C@H](CCCCN)NC(=O)[C@@H]1CCCN1C(=O)[C@H](N)CCCN=C(N)N)C(N)=O,7.0%,·,·,·,-5.4%,-3.2%
CN=c1scc(-c2cccs2)n1/N=C/c1ccc(O)c(O)c1O,-6.0%,?,?,-8.4,3.4%,-7.8%
COc1cc(NC(=O)N2c3ccccc3Sc3ccccc32)c(C(=O)O)cc1OC,·,·,·,·,·,6.9%
COC(=O)C1=C(C(=O)OC)[C@@H]2N(Cc3ccccc3)c3ccccc3[C@@]23C[C@@H](C(=O)OC)N(S(=O)(=O)c2ccc([N+](=O)[O-])cc2)C3=N1,2.1%[17.5 µM],·,·,2.0,6.4%[17.4 µM],-0.1%[12.8 µM]
C#CCOCCOCCOCCNc1nc(N2CCN(C(=O)CCCCCCCCCCNC(=O)Cn3cc(C[C@@H](C)O)nn3)CC2)nc(N2CCN(C(=O)CCCCCCCCCCNC(=O)[C@H](CCCCN)n3cc(CCCC(=O)O)nn3)CC2)n1,·,·,·,·,·,-13.5%
COCCCNC(=S)NNC(=S)Nc1ccccc1,1.7%,6.26µM*,-2.2%,-5.0,-1.9%,-13.6%
COc1cccc(CC(=O)N2CCc3nc(-c4ccc(OC)cc4C)c4c(c3C2)CO[C@@H](c2ccccc2)C4)c1,0.3%[17.5 µM],·,·,0.1,-15.9%[17.4 µM],-4.1%[12.8 µM]
Oc1ccc(Br)cc1-c1nc2cnccn2c1NC1CCCC1,-15.8%,15.8µM*,0.4%,-11.4,-5.5%,4.6%
C/C=C/c1ccc2oc(-c3ccc(O)cc3)c(C)c2c1,11.5%,·,·,-0.3,-4.7%,6.4%
Oc1ccc(NC(=S)Nc2ccc(F)cc2)cc1,·,11.2µM*,·,·,·,-17.7%
COc1ccc(C2=Nn3c(nnc3-c3cccc(OC)c3)SC2)cc1,6.9%,·,·,·,-2.2%,4.8%
CCOc1cc(/C=C2/NC(=O)N(Cc3ccccc3F)C2=O)ccc1O,5.3%,5.62µM*,1.2%,-7.9,-17.3%,-5.6%
C(=N\Nc1ccccn1)/c1c[nH]c2ccccc12,1.9%,35.5µM*,·,-9.7,-0.1%,-9.2%
FC(F)(F)c1ccccc1-c1nccc(NCc2ccccc2)n1,0.7%,·,·,-0.4,12.7%,11.2µM*
SMILES,GLA spleen mod,GAA glycogen,GAA inh,GLA inh pH 4.5,GAA spleen mod,N370S GC
C[N+]1(Cc2ccccc2)CCC(C(=O)OCC2CCCC2)CC1 (stereo not drawn),-13.2%,·,·,·,5.4%,6.0%
CC1(C)Cc2c(sc3ncn4c(=S)[nH]nc4c23)CO1,4.8%,28.2µM*,-9.1%,1.9,5.6%,0.7%
COc1ccc(Nc2nc(-c3cccs3)nc3ccccc23)cc1,-1.8%,-8.8%,-11.1%,-9.4,-8.3%,1.12µM*
CCN(CCCCO)c1nc(C)nc2c1c(C)c(C)n2-c1c(C)cc(C)cc1C,-2.6%,·,·,·,-5.1%,-10.8%
CC(=O)C1=C(c2ccccc2)NC(=O)NC1c1ccc(O)c(O)c1 (stereo not drawn),-5.9%,?,10.9%,-11.9,-0.1%,0.1%
N=c1c2c(-c3ccccc3)c(-c3ccccc3)n(Cc3ccco3)c2ncn1CCCN1CCOCC1,-2.8%,-5.8%,-5.3%,-12.1,-5.5%,-24.0%
CCOc1ccc(C(C)=O)cc1COc1ccc(-c2nnco2)cc1,·,·,·,·,·,11.2µM*
CSc1ccc(-c2nc3cccc(C)n3c2Nc2ccc(Cl)cc2)cc1,·,5.62µM*,·,·,·,·
Cc1ccc(NC(=S)NNC(=O)c2nn(C)cc2Cl)cc1,1.5%,14.1µM*,4.8%,0.7,1.7%,9.1%
CC[C@H](C)[C@H](NC(=O)[C@H](CC(=O)O)NC(=O)[C@H](CC(C)C)NC(=O)[C@H](Cc1cnc[nH]1)NC(=O)[C@H](C)NC(=O)[C@H](Cc1ccccc1)NC(=O)[C@H](Cc1ccc(O)cc1)NC(=O)[C@@H](NC(=O)[C@H](C)NC(=O)[C@H](CCC(=O)O)NC(=O)[C@H](CCCCN)NC(=O)[C@H](CC(=O)O)NC(=O)[C@H](CCSC)NC(=O)[C@H](CC(C)C)NC(C)=O)C(C)C)C(=O)N[C@H](C(=O)N[C@@H](Cc1c[nH]c2ccccc12)C(=O)O)[C@@H](C)CC,-2.2%,·,·,·,-13.3%,-4.8%
CCOC(=O)Nc1sc(=S)n(C)c1C,2.7%,7.88µM*,2.5%,-4.4,8.0%,12.5%
Cc1ccc(CNc2oc(-c3cccs3)nc2C#N)cc1,?,22.4µM*,?,12.5,6.8%,27.9%
C=CCn1c(SCC(=O)NC2CCCC2)nc2scc(-c3ccco3)c2c1=O,-7.5%,2.0%,-6.7%,3.4,-7.2%,12.6µM*
